Source: PubChem (several laboratories)
Compounds with a hit are over-represented: about 3% of the library has one in this group of screens.
GDH-TPI counter-1: inhibits GDH-TPI coupling enzymes, artifact for Mtb FBA screen; GDH-TPI coupled enzyme counterscreen, NADH absorbance; inhibition, % at 4.8 µM; 360,000 tested, 1.2% active; in the data active means inhibition above about 30%;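 further: 0% = DMSO wells and 100% = wells lacking the enzyme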
Rv3671c inh: Rv3671c (M. tuberculosis) protease inhibition; P9WHR9; inhibition, % at 5.96 µM; 320,000 tested, 0.048% active; AID 2606; in the data active means inhibition above about 38%;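 further: extracellular domain of Rv3671c used as enzyme; 0% = enzyme with DMSO and 100% = no enzyme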
FadD28 binding: M. tuberculosis FadD28 bisubstrate binding inhibition; FadD28 bisubstrate probe binding, fluorescence polarization; inhibition, % at 12.5 µM; 360,000 tested, 0.22% active; in the data active means inhibition above about 8.5%, passing the limit was not always enough
Mtb BioA inh: blocks M. tuberculosis BioA enzyme activity | 360,000 tested, 0.096% active | purified M. tuberculosis BioA enzyme, plate reader | inhibition, % at 9.99 µM; in the data active means inhibition above about 40%
FBA Mtb inh: Mtb fructose-bisphosphate aldolase inhibition. P9WQA3. purified M. tuberculosis FBA, fluorescence read-out. inhibition, % at 1 µM. 360,000 tested, 2.3% active. AID 588726;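 further: 0% = vehicle and 100% = reference inhibitor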
Target sequence (P9WQA3 whole entry, looked up): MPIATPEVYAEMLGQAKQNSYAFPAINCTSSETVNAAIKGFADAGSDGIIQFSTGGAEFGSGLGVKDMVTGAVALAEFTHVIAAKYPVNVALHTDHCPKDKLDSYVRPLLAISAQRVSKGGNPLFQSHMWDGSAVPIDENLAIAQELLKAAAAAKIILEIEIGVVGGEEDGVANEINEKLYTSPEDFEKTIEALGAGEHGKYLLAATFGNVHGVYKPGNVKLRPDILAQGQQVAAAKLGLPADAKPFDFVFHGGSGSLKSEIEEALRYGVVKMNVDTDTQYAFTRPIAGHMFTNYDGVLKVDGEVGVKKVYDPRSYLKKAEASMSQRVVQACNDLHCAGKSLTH
Mtb FBA inh conf: confirmation of M. tuberculosis fructose-bisphosphate aldolase inhibitors; inhibition, % at 1 µM; shares compounds with FBA Mtb inh; purified M. tuberculosis FBA, fluorescence read-out; 5,600 tested, 78% active; AID 651616;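 further: 0% = vehicle wells and 100% = reference inhibitor wells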
GDH-TPI counter-2: GDH-TPI inhibition counter-screen for FBA inhibitors | shares compounds with FBA Mtb inh | inhibition, % at 1 µM | GDH-TPI coupled enzyme counterscreen, fluorescence | 5,600 tested, 81% active; in the data active means inhibition above about 10%
Starred values were filed as active, the others as inactive; x = no result shown; + = active, no number. Unless noted, no stated cut-off is given here; in the data, active means inhibition above about 27%; inactive means the rest.

SMILES | GDH-TPI counter-1 | Rv3671c inh | FadD28 binding | Mtb BioA inh | FBA Mtb inh | Mtb FBA inh conf | GDH-TPI counter-2
CN(C)c1nc2sc3c(c2c(=O)n1C)CC(C)(C)OC3 | 18.6 | 5.8 | -2.6 | 1.2 | 1.4 | x | x
CCN(CC)c1ccc2cc(-c3nc4ccccc4n3C)c(=O)oc2c1 | 15.5 | 8.4 | -2.1 | x | 40.3* | 6.8 | -4.2
CCn1cc(C(=O)NCc2cccnc2)c(=O)c2cc(F)c(N3CCN(C(=O)c4ccco4)CC3)cc21 | 3.4 | -6.8 | -3.1 | x | 47.7* | 52.9* | 45.3*
CCOC(=O)N1CCN(CC(=O)Nc2c(C(=O)OC)[nH]c3ccccc23)CC1 | 0.0 | -5.0 | 0.8 | 0.9 | 9.9 | x | x
O=C(c1cnn2c(C(F)F)cc(-c3ccccc3)nc12)N1CCOCC1 | 10.9 | -1.2 | 1.9 | x | 4.7 | x | x
C/C=C/c1cccc(-c2nc(C(=O)NCc3ccncc3)cc3c2[C@H](CCO)N([S@@](=O)C(C)(C)C)C3)c1 | x | x | x | 2.3 | x | x | x
C[C@@H]1CN([C@@H](C)CO)C(=O)c2cccc(NC(=O)c3cnccn3)c2O[C@H]1CN(C)C(=O)Nc1ccc(C(F)(F)F)cc1 | x | x | x | -4.0 | x | x | x
O=C(C[C@H]1C[C@H]2c3cc(NS(=O)(=O)c4ccccc4)ccc3O[C@H]2[C@@H](CO)O1)NC1CCCC1 | x | x | x | 2.5 | x | x | x
Fc1ccccc1-c1nc2nc3ccccc3nc2n1CC1CCCO1 (stereo unspecified) | 58.6* | 3.1 | -4.0 | -0.8 | 59.5* | -2.0 | -3.2
C[C@@H]1CN([C@H](C)CO)C(=O)c2cc(NC(=O)Nc3ccc(F)cc3)ccc2O[C@H]1CN(C)S(C)(=O)=O | x | x | x | 1.8 | x | x | x
C[C@@H]1CN([C@H](C)CO)C(=O)c2cc(C#Cc3cccnc3)cnc2O[C@@H]1CN(C)Cc1ccccc1 | x | x | x | 1.9 | x | x | x
COc1cc(C(=O)NCCCNc2nc3cc(C)cc(C)c3cc2C#N)cc(OC)c1OC | 13.8 | -1.9 | 0.4 | -0.2 | 32.0* | 84.9* | 54.9*
O=C(Cc1cccc2ccccc12)Nc1ccc(-c2cc3ccccc3oc2=O)cc1 | 21.6 | -23.1 | -1.0 | -2.2 | 52.8* | 74.9* | 49.4*
CCOc1c2ccoc2nc2c(OC)c(OC)ccc12 | 13.2 | 4.8 | 1.2 | 2.6 | 67.2* | + | 175.3*
COCCNC(=O)Cc1c(C)c2c(cc(C)c3c(C(C)(C)C)coc32)oc1=O | 12.1 | -10.3 | -2.3 | 1.7 | 42.5* | 69.9* | 65.3*
Nc1ccc(-c2nnc(-c3ccc(N)cc3)o2)cc1 | 36.5* | 0.6 | 0.4 | -1.4 | 74.5* | 92.5* | 81.8*
C=CCn1c(N)nc2ccccc21 | -7.5 | 0.2 | -3.2 | 1.0 | -1.5 | x | x
Cc1nc2nc(NCc3cccs3)nn2c(C)c1Cl | 3.4 | -23.1 | -2.3 | 0.1 | 35.0* | 62.2* | 41.5*
Clc1ccc(CNCCCSc2ncccn2)cc1Cl | -9.4 | -11.6 | -4.6 | 5.4 | -0.1 | x | x
Cc1oc2c(c(C)cc3oc(=O)c(CC(=O)N[C@@H](CC(C)C)C(=O)O)c(C)c32)c1C | 10.8 | x | x | 7.2 | 30.5* | 84.8* | 63.9*
COc1ccc(CN(C)C[C@H]2OCCCC[C@H](C)Oc3ccc(NS(=O)(=O)c4cn(C)cn4)cc3C(=O)N([C@@H](C)CO)C[C@@H]2C)cc1 | x | x | x | -1.2 | x | x | x
COc1ccc2c(C)c(CC(=O)N3CCN(C(=O)C4COc5ccccc5O4)CC3)c(=O)oc2c1C (stereo unspecified) | 9.4 | -2.9 | -0.3 | 0.8 | 78.4* | 162.4* | 131.3*
CC1CCN(C(=O)COC(=O)c2ccccc2NCCO)CC1 | 14.3 | x | -0.1 | -0.5 | 92.2* | 130.5* | 111.5*
O=C(Nc1ccc(-c2nc3cc(Cl)ccc3o2)cc1)C1CCCO1 (stereo unspecified) | 11.0 | 2.5 | 2.7 | -3.3 | 3.8 | x | x
O=S(=O)(Nc1cccc(-c2cn3cccnc3n2)c1)c1ccc(Cl)cc1 | 19.8 | -14.9 | -1.7 | 1.0 | 56.4* | 5.6 | -7.1
CC(=O)Nc1nn(C)c2nc(C)cc(C)c12 | -12.6 | 6.0 | -3.5 | -0.7 | 39.4* | 58.8* | 49.6*
